SMILES strings stand for the structures. Values without a mark were called inactive. Active and inactive are the calls of the source.

The nature of the assay: S. pombe growth modifiers, basal conditions – strain 972, OD600, 24 h, no modulator, primary screen (AID 1090).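 Also: basal condition with compound alone and no growth modifier present; test concentration not given here.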 The following applies: S. pombe 972 growth, higher = more signal, called active from +8 up or from −8 down.
As for `CC(C)CN1CCc2nc(-c3ccccc3)c3c(c2C1)CO[C@@H](C)C3`, the z-score was 0.218.

As to `COCC#Cc1ccc([C@@H]2N[C@H](C(=O)O)CC[C@H]2C)cc1`, the z-score was -1.81.

Consider `C[C@@H](c1ccccc1)N1C(=O)[C@H]2[C@H]3[C@H](O)[C@H](O)CC(=NOC[C@@H](O)COCc4ccco4)[C@H]3CC[C@H]2C1=O`, for which the z-score is 0.453.

For the molecule `CCOC(=O)[C@H](CC(C)C)NC(=O)CCC1CC(OC(=O)NCc2ccc3c(c2)OCO3)CC2(CCCC(COC(=O)NCCc3ccc(Cl)cc3)O2)O1` (some centres not stated), the z-score was -0.571.

On to `C#CCCCON=C1C[C@@H](O)[C@@H](O)[C@@H]2[C@@H]3C(=O)N(C4CCCCC4)C(=O)[C@@H]3CC[C@@H]12`, for which the z-score is -1.61.

For `CC(C)=CCCC(C)=CCON=C1C[C@@H](O)[C@@H](O)[C@@H]2[C@@H]3C(=O)N(c4cccc(Oc5ccccc5)c4)C(=O)[C@@H]3CC[C@H]12`, the z-score was -0.0823.

As to `COc1ccc(O[C@H]2C=C[C@@H](C#Cc3ccccc3)O[C@@H]2CO)cc1`, the z-score was -20.4 (active).

For the molecule `CCCNC(=O)OC[C@H]1O[C@H](CCON=C[C@@H](NS(=O)(=O)c2ccc(C)cc2)[C@H](C)C=CCC(=O)OC)C=C[C@@H]1Oc1ccc(OC)cc1`, the z-score was 0.331.

On to `COC(=O)[C@H](C)NC(=O)CCC1CC(OC(=O)NCc2cccc3ccccc23)CC2(CCCC(COC(=O)NCCCN3CCCC3=O)O2)O1` (some centres not stated), for which the z-score is 1.05.

As for `COC(=O)[C@H](C)NC(=O)CCC1CC(OC(=O)NCCc2ccc(F)cc2)CC2(CCCC(COC(=O)NCC3CCCCC3)O2)O1` (some centres not stated), the z-score was -0.781.

With `COC(=O)[C@H](C)NC(=O)CCC1CC(OC(=O)NCc2ccc3c(c2)OCO3)CC2(CCCC(COC(=O)NCCc3ccc(Cl)cc3)O2)O1` (some centres not stated), the z-score is 0.744.

In the case of `COc1ccc(COC(=O)NN=C2C[C@@H](O)[C@@H](O)[C@@H]3[C@@H]4C(=O)N([C@@H](C)c5ccccc5)C(=O)[C@@H]4CC[C@@H]23)cc1`, the z-score was 0.207.

In the case of `COc1ccc(O[C@H]2C=C[C@@H](c3ccccc3)O[C@@H]2COC(=O)CCC(C)=NOC[C@@H](O)COCc2ccco2)cc1`, the z-score was -0.761.

For `CCN1C(=O)[C@H]2[C@H]3[C@H](O)[C@H](O)CC(=NOCC(C)C)[C@H]3CC[C@H]2C1=O`, the z-score was 0.735.

For the molecule `CC(=O)OC[C@H]1O[C@H](C#CCC2CCCCC2)C=C[C@@H]1OC(C)=O`, the z-score was -15.5 (active).

Take `CCN1C(=O)[C@H]2[C@H]3[C@H](O)[C@H](O)CC(=NOC[C@@H](O)[C@H]4O[C@@H]5OC(C)(C)O[C@@H]5[C@H]4O)[C@@H]3CC[C@H]2C1=O`: the z-score is 0.234.

As to `C[C@@H]1CC[C@@H](C(=O)O)N[C@H]1c1cccc(N2CCOCC2)c1`, the z-score was -0.623.

With `CCOC(=O)NN=C1C[C@@H](O)[C@@H](O)[C@@H]2[C@@H]3C(=O)N(c4ccc(F)cc4F)C(=O)[C@@H]3CC[C@H]12`, the z-score is -0.816.

On to `CCC1=NOC(CCC2CC(OC(=O)NCc3cccc4c3OCO4)CC3(CCCC(COC(=O)NCCc4ccc(Cl)cc4)O3)O2)C1` (configuration not stated), for which the z-score was 0.232.

Turning to `CCOC(=O)CCN1C(=O)[C@H]2[C@H]3[C@H](O)[C@H](O)CC(=NO[C@@H]4O[C@H](CO)[C@@H](O)[C@H](O)[C@H]4O)[C@@H]3CC[C@H]2C1=O`, the z-score is -0.664.

In the case of `CCOC(=O)[C@H](CC(C)C)NC(=O)CCC1CC(OC(=O)NCc2ccc3c(c2)OCO3)CC2(CCCC(COC(=O)NCc3ccccc3)O2)O1` (some centres not stated), the z-score is 1.12.

For `CC(C)C(=O)N[C@H]1CCCN1C(=O)C=Cc1ccccc1`, the z-score was 0.495.

Turning to `COC(=O)[C@H](C)NC(=O)CCC1CC(OC(=O)NCc2cccc3ccccc23)CC2(CCCC(COC(=O)NCc3ccccc3)O2)O1` (some centres not stated), the z-score is 0.507.

On to `CCOC(=O)[C@H](CC(C)C)NC(=O)CCC1CC(OC(=O)NCCc2ccc(F)cc2)CC2(CCCC(COC(=O)NCc3cccc4ccccc34)O2)O1` (some centres not stated), for which the z-score is -0.421.

Consider `COC(=O)CC=C[C@@H](C)[C@@H](C=NOC(C)CN1CCCCc2nc(C)c(C)cc21)OC` (some centres not stated), for which the z-score is -0.472.

For the molecule `CCN1C(=O)[C@H]2[C@H]3[C@H](O)[C@H](O)CC(=NOC[C@@H](O)COCc4ccco4)[C@H]3CC[C@H]2C1=O`, the z-score is -0.258.

With `COCCNC(=O)OCC1CCCC2(CC(OC(=O)NCc3cccc4ccccc34)CC(CCC(=O)N[C@@H](C)C(=O)OC)O2)O1` (some centres not stated), the z-score was 1.4.
